About 83,000 compounds went through this panel and 20% of them were active in at least one assay; those are over-represented in the sample as a whole.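 Results are percent growth after 48 hours of single-concentration exposure. 100 means growth as in untreated cells, lower positive values show inhibition; negative values down to -100 show cell death.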 Unmarked numbers belong to inactive results. The source made the active and inactive calls.
The molecules below were run on OVCAR-8 ovarian (assay: NCI-60 one-dose screen, 48 h (100 = growth as untreated, 0 = no growth, -100 = all killed)). Details: 10 µM.
Protocol: Growth inhibition of the OVCAR-8 human tumor cell line is measured as a screen for anti-cancer activity. Cells are grown in 96 well plates and exposed to the test compound for 48 hours. Compounds are tested at a single concentration, which is 10^-5 M for most compounds. The reported endpoint is percent growth (GI% or GIPRCNT), where numbers from 0 - 100% represent growth inhibition, and numbers from -100% - 0 represent cell death. For example, a value of 40 represents 60% growth inhibition. A value of 0 means no net growth occurred over the course of the experiment. A value of -40 indicates 40% of cells at the beginning of the experiment died by the end of the experiment. A value of -100 means all cells are dead at the end of the experiment.
NCI-60 Human Tumor Cell Lines Screen was performed using the standard one-dose NCI protocol, which is described in more detail at https://dtp.cancer.gov/discovery_development/nci-60/default.htm.
Compounds with GIPRCNT values below 10 were considered active. Activity score was based on GIPRCNT using the following formula: […]
Score is 0 for GIPRCNT values of 100 or above, 50 for GIPRCNT values of 0, and 100 for GIPRCNT values of -100.
In the case of `CCCCC/C=C/C/C=C/CCCCCCCC1=NC(C)(C)CN1C(C)C`, the growth was 28.3%. For `O=C1c2ccccc2C(=O)N1CCCCNc1ccccc1`, the growth was 101%. With `COc1cc(-c2nn(-c3cccc(NC(=O)CCN4CCN(Cc5ccccc5)CC4)c3)cc2-c2ccncc2)ccc1Cl` the growth was 12.7%. `Cc1ccc(C2=NN(c3ccc(S(C)(=O)=O)cc3)C(=O)CC2)cc1` showed a growth of 31.8%. `CN(C)CCOc1cccc(NC2=C(Cl)C(=O)C(Nc3cccc(OCCN(C)C)c3)=C(Cl)C2=O)c1` was tested, and the growth was -94.9% (active). `CCOS(=O)(=O)c1c(C(C)C)cc(C(C)C)cc1C(C)C` gave a growth of 103%. In the case of `Nc1nc(-c2ccc(Cl)cc2)cc(-c2cc3ccccc3oc2=O)n1`, the growth was 106%. `C=CCSC(CC)(CC)C(=O)NC` gave a growth of 105%. `Clc1nc2ccc(Br)cc2cc1-c1nc2ccccc2[nH]1` gave a growth of 88.2%. With `CCN1CCN(CCC(=O)Nc2cccc(-n3cc(-c4ccncc4)c(-c4ccc(Cl)c(OC)c4)n3)c2)CC1` the growth was 24.2%. For `COc1ccc2c(c1)C(=O)/C(=C/c1cccc(OCC(=O)c3ccc([N+](=O)[O-])cc3)c1)CO2`, the growth was 2.15% (active). For `Cc1cc(SCc2ccccc2)nc(N)n1`, the growth was 105%. `CC(C)[N+]1(C)C2CC[C@@H]1CC(OC(=O)C(CO)c1ccccc1)C2` (stereo not given in full) gave a growth of 104%. For `c1ccc(/C(=N\Nc2ccc3ccccc3n2)c2ccccn2)cc1`, the growth was 11.1%. In the case of `S=C(NCc1ccccc1)NCc1ccccc1`, the growth was 94.7%. Work on `CCOC(=O)C1=CSC2=NC3=C(CCC/C3=C\c3cc(OC)c(OC)c(OC)c3)C(c3cc(OC)c(OC)c(OC)c3)N12` (stereo not given) yielded a growth of 13.5%. `O=C(N/N=C/c1ccc([N+](=O)[O-])cc1)c1ccccc1Nc1cccc(C(F)(F)F)c1` showed a growth of 95.8%. `CC(=O)Nc1cc2c(cc1Cl)Cc1cc(Cl)ccc1-2` was tested, and the growth was 88.2%. For `CCOc1ccccc1/C=N\N=C\c1ccccc1O`, the growth was 107%. Molecule `COc1ccc(-c2cc(-c3ccc(OC)c(OC)c3)nc(SCCCC(=O)NO)n2)cc1` has a growth of 10.4%. With `Cc1cc(O)ccc1C1=NN(c2ccc(S(C)(=O)=O)cc2)C(=O)CC1` the growth was 92.3%. Work on `NS(=O)(=O)Oc1ccc(NC(=O)C2CCCCCC2)cc1` yielded a growth of 98.8%. In the case of `O=c1oc2c(cc1-c1ccc(F)cc1)C(O)Oc1ccccc1-2` (stereo not given), the growth was 100%. Molecule `Oc1cccc(-c2nc3sccn3c2-c2ccncn2)c1` has a growth of 102%. In the case of `COc1cc(C2CC(c3cc(Cl)c(C)cc3O)=NN2c2ccc(S(N)(=O)=O)cc2)cc(OC)c1OC` (stereo not given), the growth was 34.4%. With `C1CN(CC2CCC(CN3CCOCC3)O2)CCO1` (stereo not given) the growth was 104%. `CO[C@H]1CC(O[C@@H]2/C(C)=C/C[C@@H]3C[C@@H](C[C@]4(C=C[C@H](C)[C@@H](C5CCCCC5)O4)O3)OC(=O)[C@@H]3C=C(C)[C@@H](O)[C@H]4OC/C(=C\C=C\[C@@H]2C)[C@]43O)O[C@@H](C)C1O[C@H]1C[C@H](OC)[C@@H](O)[C@H](C)O1` (stereo not given in full) was tested, and the growth was -25.9% (active). Molecule `COc1cc(C)ccc1Oc1nc(Nc2ccc(N3CCOCC3)cc2)ncc1NC(=O)Nc1cc(C(F)(F)F)cc(C(F)(F)F)c1` has a growth of 44.3%. For `COCCn1cc(-c2nc(-c3cccnc3)cs2)c2cc(F)ccc21`, the growth was 102%. `Cc1cc(CCNC=O)c(C)c2c1sc1ccccc12` gave a growth of 97.9%. `C/C=C/CSC(C)(C)C(=O)NC` was tested, and the growth was 98.4%. With `C/C(=C/CCC(C)[C@@H]1CC[C@]2(C)C3=C(CC[C@@]12C)[C@@]1(C)CCC(=O)C(C)(C)[C@@H]1CC3)C(=O)O` (stereo not given in full) the growth was -21.9% (active). In the case of `CN(C)c1ccc(/C=N/NC(=O)c2cccc3ccccc23)c(Cl)c1`, the growth was 36.5%. `CCOC(=O)CSc1nc(-c2cc(OC)ccc2OC)cc(-c2ccc(OC)cc2)c1C#N` was tested, and the growth was 82.4%. With `CCn1c2ccc(O)cc2c2c(C)c3c[n+](C)ccc3c(C)c21` the growth was 32.4%. `COc1cccc2ccc(CC(O)(c3ccccc3)c3ccccc3)nc12` showed a growth of 91.5%. `Cc1c(Cl)cccc1NC(=O)CN1CCOCC1` gave a growth of 106%. For `COc1cc(-c2nn(-c3cccc(NC(=O)CCN4CCN(c5ccccc5)CC4)c3)cc2-c2ccncc2)ccc1Cl`, the growth was 22.6%. With `O=C(O)COc1c(Cl)cc([N+](=O)[O-])cc1Cl` the growth was 99.3%. `CCc1cc(Cl)c(OC)c(C(=O)NCC2CCCN2CC)c1O` (stereo not given) showed a growth of 92.5%.

— PubChem BioAssay (NCI)
